biological target: TMCO6; assay: pooled miR-30 sensor sort-seq; sequence = guide strand; settings: shRNA
Further: reference of the scale not given here.

Sequence | sensor-assay potency score (higher = more potent)
ATACACACGATCCTGGAGCTGG | -0.0753
AACATTTGTAGCATGTGCTGAG | 0.662
TTTCTCAGCAGCCTCTTGCTGA | -0.697
AACACGCTCATCTCTGAGCTGC | -0.789
TACTGGACAAACAAGCTTGATG | -0.998

biological target: TMED3; assay: as above; settings: shRNA

Sequence | sensor-assay potency score (higher = more potent)
ATCGTCTCGCCAACAGACCAGT | -1.25
TACATAGCAGTCAACATCGTAG | -0.235
TTCGTTTCTCTGTAGATGGTGT | 0.459
TTGTCCGGCAGCTCGAAGGTGA | -0.973
TACCACAGCAGCATCGTTCTGC | 0.426
ATAGCAGTCAACATCGTAGTGG | -0.497
TTCAACAGTAGCACCTGACTGA | 0.248
TAGTTGTAAATGTCTTTTCAGC | -1.07
TAGCAGTCAACATCGTAGTGGC | -0.101
TTGAAAGTCAAAGTAGACGGTC | -0.0324
TACTGCTTCTTCGTTTCTCTGT | -0.244
TATTAAGGTCTTCCGCTCGGGC | -0.618

biological target: TMED9; assay: as above; settings: shRNA

Sequence | sensor-assay potency score (higher = more potent)
TGGGAAGTGAAAGTGAACCTGC | 0.118
TTCACCTCCACAAACATGCCAA | -0.184
TTTCTGGATCTGCTCCACTTGT | -1.3
TGTCTTTAGCAGCAATTTCTGC | -1.06
TAACACTGTGATTCTGAGGTGC | 0.27
TATGACCATGGTCTCGTCCGGG | -0.321
TTTAGCAGCAATTTCTGCATAG | -0.576
TCAGTAACTAAGACTCTGCAGG | -0.549
TTGGAGTGAAGACAGATCTGGT | -0.176
TTGTCATACAGCTGCGTCCGGT | -1.2
ATGACCATGGTCTCGTCCGGGA | -0.96
TTGAGGTGCCGCATCTGCCAGA | -0.928

biological target: TMEFF2; assay: as above; settings: shRNA

Sequence | sensor-assay potency score (higher = more potent)
TCAATATTACACACACACCAGA | -1.06
TAGAACACTGTAGTCCTTTTTT | -1.55
TTGTGTTATCTTGACATCGACC | -0.895
TAGATCTCTTGTCTTATTCTTT | -0.31
TAGAATGCTCACACTTCCCATG | -0.607
TTGTCTGAACTGTAGTGCCCTG | -0.73
TTAAGACATACTGAAATCGTAC | -0.191
TTTTTTCACAGTGTTGTCCAGT | -0.255
TACAGGACCGGGAACAACGTAT | -0.637
TAGCATTCTCTGCATAATCTGT | -0.543
TTGTTGTATTGTCTGAACTGTA | -0.51
